According to PubChem BioAssay (NCATS):
Results filed as inconclusive are left out. The source made the active and inactive calls. Unless noted, calls follow the shape of the dose curve; as a rule, active = well fitted curve in the direction sought with a large enough effect; inconclusive = small, poorly fitted or top-dose-only effect, or another doubt; inactive = no such curve, though single readings can be large; an effect the other way counts as inactive or inconclusive.

Legend:
[1] = qHTS to identify inhibitors of the type 1 interferon - major histocompatibility complex class I in skeletal muscle: primary screen against the NCATS Mechanism Interrogation Plate v5.0 (MIPE) Libary (AID 1347411); also: nearly all actives have a fitted effect of over 65% in size; also: potency is read from the fitted curve at half-maximal effect;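 as to activity change, negative = inhibition: plate controls were vehicle for no effect and reference inhibitor for full effect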
How it was run: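 HLA-B HiBit myoblasts, dexamethasone-free medium + 4 ng/ml IFN-b, 24 h compound, 11-pt 1:3 from 46 uM final. Readout: Nano-Glo HiBiT lytic luminescence after 10 min lysis, RT.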

[2] = Primary qHTS for inhibitors of nuclear receptor binding SET domain protein 2 (NSD2) in an isogenic RCH-ACV NSD2 p.E1099K mutant (9B) (AID 1645876); also: nearly all actives have a fitted effect of over 70% in size; also: potency is read from the fitted curve at half-maximal effect
[3] = Primary qHTS for inhibitors of nuclear receptor binding SET domain protein 2 (NSD2) in an RCH-ACV wild type WT cells (2C) (AID 1645877); also: nearly all actives have a fitted effect of over 70% in size; also: potency is read from the fitted curve at half-maximal effect
[4] = target: Glutathione peroxidase 1 (Homo sapiens) (UniProt P07203); assay: Primary qHTS Assay for Inhibitors of Recombinant Selenoprotein Glutathione Peroxidase 1 (GPX1) (AID 1845191); also: nearly all actives have a fitted effect of over 65% in size
How it was run: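 GR-coupled readout: NADPH consumption tracked by fluorescence, ex 340/em 450 nm, at t=0 and after 15 min at RT. Final mix 10 nM GPX1, 1 mM GSH, 0.5 mM CHP, 0.5 mM NADPH, 100 nM GR, 0.01% BSA, following 30 min enzyme–compound preincubation.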

[5] = target: Phospholipid hydroperoxide glutathione peroxidase GPX4 (Homo sapiens) (UniProt P36969); assay: Primary qHTS Assay for Inhibitors of Recombinant Selenoprotein Glutathione Peroxidase 4 (GPX4) (AID 1845192); settings: outcome: dose series up to 50 µM unless noted; also: nearly all actives have a fitted effect of over 65% in size; also: potency is read from the fitted curve at half-maximal effect; as to activity change, negative = inhibition: % is scaled to controls: 0 for no effect and ±100 for the full control effect
How it was run: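 Steps: GPX4 plus compound, 30 min RT; add GR/GSH/NADPH master mix; start with cumene hydroperoxide; read 340/450 nm fluorescence at 0 and 15 min. Finals were 200 nM GPX4, 1 mM GSH, 0.5 mM CHP, 0.5 mM NADPH, 100 nM GR.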

[6] = qHTS drug screen for cell cycle checkpoint inhibitors in PARPi-resistant BRCA-mutant ovarian cancer cell lines. (AID 1963452; calls by dose curve; also: potency is read from the fitted curve at half-maximal effect); settings: PEO1/OlaR viability, CellTiter-Glo luminescence, 96 h; for Z-AUC: stronger effect = lower value
How it was run: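 PEO1, PEO4 and PEO1/OlaR ovarian cancer cells, 600 per well, exposed 96 h at 37C to a dilution series. Viability read by CellTiter-Glo luminescence, normalized to DMSO and empty wells; activity summarized as Z-AUC.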

[7] = qHTS assay to identify inhibitors of the type 1 interferon - major histocompatibility complex class I in skeletal muscle: Counter screen cell viability and HiBit confirmation (AID 1347412); settings: iHSKM muscle cells + IFN-b, HiBiT or CellTiter-Glo, 24 h; for activity change, negative = inhibition: at 45.9 µM (top of the series); also: potency is read from the fitted curve at half-maximal effect; as to activity change, negative = inhibition: % is scaled to controls: 0 for no effect and ±100 for the full control effect; as to all read-outs here: nearly all actives have a fitted effect of over 60% in size
How it was run: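 After 24 h with human IFN-beta (4 ng/ml) and compound titrations (top 46 uM final, 1:3, 12 points), HLA-B HiBit myoblasts were lysed for either Nano-Glo HiBiT luminescence or CellTiter Glo viability on paired plates.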

[8] = measured here: PEO1 parental Z-AUC

Chain of Glutathione peroxidase 1 (Homo sapiens) (P07203 whole entry, looked up): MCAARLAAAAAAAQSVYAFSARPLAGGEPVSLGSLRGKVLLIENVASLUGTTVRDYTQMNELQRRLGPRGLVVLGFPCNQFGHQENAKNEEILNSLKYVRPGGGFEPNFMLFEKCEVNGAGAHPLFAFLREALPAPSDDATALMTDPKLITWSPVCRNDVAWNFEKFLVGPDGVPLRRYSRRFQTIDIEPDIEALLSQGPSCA
Chain of Phospholipid hydroperoxide glutathione peroxidase GPX4 (Homo sapiens) (P36969 whole entry, looked up): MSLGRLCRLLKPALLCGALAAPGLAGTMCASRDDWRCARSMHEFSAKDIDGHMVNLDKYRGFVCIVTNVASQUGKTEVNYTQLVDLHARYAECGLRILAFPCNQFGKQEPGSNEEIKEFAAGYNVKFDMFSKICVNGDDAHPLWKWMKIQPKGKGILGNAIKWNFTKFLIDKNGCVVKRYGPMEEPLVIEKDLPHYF

SMILES	Potency [1]	Potency [2]	Potency [3]	Potency [4]	Potency [5]	Z-AUC [6]	Z-AUC [6, 8]	Z-AUC ([6]; measured here: PEO4 Z-AUC)	Potency ([7]; HiBiT)	activity change, negative = inhibition ([7]; Viability)	Potency ([7]; Viability)	activity change, negative = inhibition ([7]; HiBiT)	Potency [6]
CC1=C2[N-][C@H]([C@H](CC(N)=O)[C@@]2(C)CCC(=O)NC[C@@H](C)OP(=O)([O-])O[C@H]2[C@@H](O)[C@@H](n3cnc4cc(C)c(C)cc43)O[C@@H]2CO)[C@]2(C)N=C(C(C)=C3N=C(C=C4N=C1[C@@H](CCC(N)=O)C4(C)C)[C@@H](CCC(N)=O)[C@]3(C)CC(N)=O)[C@@H](CCC(N)=O)[C@]2(C)CC(N)=O.O.[Co+2]	8.29 µM (active)	inactive	inactive	inactive	inactive	-0.864 (inactive)	0.932	0.294	14 µM (active)	-18.1% (inactive)			
Fc1cccc(-n2cnc3c(NCc4nc5c(F)c(F)ccc5[nH]4)nc(N4CCOCC4)nc32)c1	0.523 µM (active)	0.166 µM (active)	0.166 µM (active)	inactive	inactive	-1.76 (inactive)	-2.45	-2.33	0.442 µM (active)	-14.7% (inactive)			
OC1CCC(Oc2cccc3cnc(Nc4ccc5nc[nH]c5c4)nc23)CC1 (stereo unspecified)	0.523 µM (active)	0.59 µM (active)	0.468 µM (active)	inactive	inactive	-1.25 (inactive)	-1.54	-0.421	0.557 µM (active)	9.5% (inactive)			
C=CCNc1c(O)cc2c(O)c1C[C@@H](C)C[C@H](OC)[C@H](O)[C@@H](C)/C=C(/C)[C@H](OC(N)=O)[C@@H](OC)/C=C\C=C(\C)C(=O)N2	0.0523 µM (active)	1.66 µM (active)	1.05 µM (active)	inactive	inactive	0.465 (inactive)	0.348	0.268	0.0443 µM (active)				
C[C@H](NC(=O)/C(C#N)=C/c1cccc(Br)n1)c1ccccc1	10.4 µM (active)	14.8 µM (active)	14.8 µM (active)			0.178 (inactive)	-0.139	-0.487	7.01 µM (active)	17% (inactive)			
C=C1C(=O)O[C@@H]2[C@H]3C(C)=CC[C@@]34O[C@@]4(C)CC[C@@H]12	16.5 µM (active)	5.25 µM (active)	4.68 µM (active)	inactive	inactive	0.243 (inactive)	0.182	0.342	12.5 µM (active)	49.2% (inactive)			
CC(C)c1c(-c2ccccc2)nc2c(C#N)c[nH]n2c1=O	5.23 µM (active)	inactive	inactive	inactive	inactive	1.36 (inactive)	0.594	0.731	3.94 µM (active)	-0.422% (inactive)			
CNc1nc(-c2ccc3c(N)n[nH]c3c2)cc(N2C[C@@H](C(=O)NC3CCCCC3)CC[C@H]2C)n1	13.1 µM (active)	0.525 µM (active)	0.833 µM (active)	inactive	inactive	-1.31 (inactive)	0.449	-0.0883	31.3 µM (active)				
COC(=O)c1ccc([C@H]2c3[nH]c4ccccc4c3C[C@H](C(=O)OC)N2C(=O)CCl)cc1	0.829 µM (active)	0.148 µM (active)	0.148 µM (active)	inactive	inactive	-1.5 (inactive)	0.403	-0.118	0.496 µM (active)		0.787 µM (active)		
CC(=O)Nc1cc(Oc2ccc3c(nc(Nc4ccc(F)cc4F)n3C)c2C)ccn1	0.262 µM (active)	11.8 µM (active)	2.63 µM (active)	inactive	inactive	-0.216 (inactive)	-0.646	-1.5	1.11 µM (active)				
Cc1cc(-n2c(=O)ccc3cnc4[nH]ccc4c32)ccc1F	4.15 µM (active)	18.6 µM (active)		inactive	inactive	-0.465 (inactive)	0.0709	0.281	3.52 µM (active)	5.99% (inactive)			
COc1ccc(N2C(=O)N(c3c(C)cccc3Cl)Cc3cnc(Nc4ccc(C5CCN(C)CC5)cc4OC)nc32)nc1	14.7 µM (active)	3.32 µM (active)	3.72 µM (active)	inactive	inactive	-1.61 (inactive)	-1.1	-0.332	14 µM (active)				
Cc1ncsc1-c1ccc([C@H](C)NC(=O)[C@@H]2C[C@@H](O)CN2C(=O)[C@@H](NC(=O)COCCCOCCNC(=O)C[C@@H]2N=C(c3ccc(Cl)cc3)c3c(sc(C)c3C)-n3c(C)nnc32)C(C)(C)C)cc1	0.208 µM (active)	0.0148 µM (active)	0.0186 µM (active)	inactive	inactive	-2.25 (inactive)	-2.46	-2.23	0.394 µM (active)	-12.4% (inactive)			
NC(=O)/C(=C/n1cnc(-c2cc(C(F)(F)F)cc(C(F)(F)F)c2)n1)c1cncnc1	3.3 µM (active)	0.417 µM (active)	0.235 µM (active)	inactive	inactive	-0.773 (inactive)	-2.06	-1.68	1.57 µM (active)				
COc1nc(OCc2cccc(-c3ccccc3)c2C)ccc1CNCCNC(C)=O	16.5 µM (active)	7.42 µM (active)	7.42 µM (active)	inactive	inactive	-0.638 (inactive)	-0.646	-0.574				-16.7% (inactive)	
C[C@@H](Oc1ccc2[nH]nc(/C=C/c3cnn(CCO)c3)c2c1)c1c(Cl)cncc1Cl	0.93 µM (active)	0.833 µM (active)	0.417 µM (active)	inactive		-1.01 (inactive)	-0.521	-0.403	0.557 µM (active)				
CC(=O)NCC(=O)N1[C@@H]2CC[C@H]1c1ccc(Nc3ncc(C(F)(F)F)c(NC4CCC4)n3)cc12	4.66 µM (active)	0.59 µM (active)	0.166 µM (active)	inactive	inactive	-0.104 (inactive)	-0.113	-0.17	3.13 µM (active)	-29.6% (inactive)			

SMILES	Potency [1]	Potency [2]	Potency [3]	Potency [4]	Potency [5]	Z-AUC [6]	Z-AUC [6, 8]	Z-AUC ([6]; measured here: PEO4 Z-AUC)	Potency ([7]; HiBiT)	activity change, negative = inhibition ([7]; Viability)	Potency ([7]; Viability)	activity change, negative = inhibition ([7]; HiBiT)	Potency [6]
Cc1ccc(NC(=O)c2ccc3c(c2)OCCO3)cc1NC(=O)c1ccc2nc(OCCN3CCCC3)ccc2c1	0.286 µM (active)	0.0574 µM (active)	0.0456 µM (active)	inactive	inactive	-1.99 (inactive)	-1.87	-2.21	0.557 µM (active)	-19.9% (inactive)			
C[C@@]12C(=O)OC(=O)[C@]1(C)[C@H]1CC[C@@H]2O1	5.87 µM (active)	6.61 µM (active)	4.68 µM (active)	inactive	inactive	0.0424 (inactive)	0.505	0.28	27.9 µM (active)		14 µM (active)		
C[C@@H]1C[C@H](N)C[C@H](c2ccncc2NC(=O)c2ccc(F)c(-c3c(F)cccc3F)n2)C1	26.2 µM (active)	14.8 µM (active)	11.8 µM (active)	inactive	inactive	-0.973 (inactive)	-0.644	-0.817		-19.6% (inactive)		-24.5% (inactive)	
Cc1c(-c2cnccn2)ssc1=S	inactive	16.6 µM (active)	13.2 µM (active)			-0.037 (inactive)	0.595	0.421					
CC(=O)N1c2ccc(-c3ccc(C(=O)O)cc3)cc2[C@H](Nc2ccc(Cl)cc2)C[C@@H]1C	inactive	0.0934 µM (active)	0.0934 µM (active)	inactive		-0.689 (inactive)	-0.385	-0.741					
O=C(/C=C/c1ccc2ccc(C(F)(F)F)cc2n1)c1ccncc1	5.23 µM (active)	2.35 µM (active)	2.09 µM (active)		inactive	-0.632 (inactive)	-0.753	-0.961	4.43 µM (active)				
CN1C(N)=N[C@](C)(c2cc(NC(=O)c3ccc(F)cn3)ccc2F)CS1(=O)=O	inactive	inactive	inactive	inactive	inactive	1.51 (inactive)	0.477	0.848					
Cc1ccc(-n2c(C)cc(-c3nnc4n3CCCCC4)c2C)cc1	inactive	18.6 µM (active)	18.6 µM (active)		inactive	1.28 (inactive)	1.19	1.13					
CC(C)=CCC[C@](C)(O[C@@H]1O[C@H](CO[C@@H]2O[C@H](CO)[C@@H](O)[C@H](O)[C@H]2O)[C@@H](O)[C@H](O)[C@H]1O)[C@H]1CC[C@]2(C)[C@@H]1[C@H](O)C[C@@H]1[C@@]3(C)CC[C@H](O[C@@H]4O[C@H](CO)[C@@H](O)[C@H](O)[C@H]4O[C@@H]4O[C@H](CO)[C@@H](O)[C@H](O)[C@H]4O)C(C)(C)[C@@H]3CC[C@]12C	inactive	inactive	inactive	inactive	inactive	1.47 (inactive)	1.48	1.64					
CNC(=O)[C@@H](NC(=O)[C@H](CC(C)C)[C@H](O)C(=O)NO)C(C)(C)C	inactive	18.6 µM (active)	13.2 µM (active)	inactive	inactive	1.14 (inactive)	0.454	0.976					
COC(=O)C1=C(C)NC(c2ncc(F)cc2F)=N[C@H]1c1ccc(F)cc1Cl	20.8 µM (active)	14.8 µM (active)	13.2 µM (active)	inactive	inactive	0.0263 (inactive)	0.182	1.13					
COc1ccc(C(=O)N2CCN(c3ccc4c(c3)CCC(=O)N4)CC2)cc1OC	inactive	inactive	inactive	inactive	inactive	-0.238 (inactive)	0.0272	0.0147					
Cc1c(CN2CCN(C(=O)[C@H](C)O)CC2)sc2c(N3CCOCC3)nc(-c3cnc(N)nc3)nc12	0.262 µM (active)	0.0417 µM (active)	0.0742 µM (active)	inactive	inactive	0.0318 (inactive)	0.386	0.839					
CN1CCN(c2ccc3nc(-c4cc(C(C)(C)C)c(OCCCC(=O)NCCCN=[N+]=[N-])c(C(C)(C)C)c4)[nH]c3c2)CC1	13.1 µM (active)	7.42 µM (active)	6.61 µM (active)	inactive		0.842 (inactive)	0.24	0.156			24.9 µM (active)		
NS(=O)(=O)c1ccc(Cc2c(-c3cccc(-c4ccccc4)c3)nn(-c3nc(C(=O)O)cs3)c2CC2CC2)cc1	inactive		5.25 µM (active)	inactive	6.4 µM (active)	-1.08 (inactive)	-0.77	-1.44					
c1ccc(CNCc2ccc(CN3CCCNCCNCCCNCC3)cc2)nc1	inactive	inactive	inactive	inactive	inactive	1.17 (inactive)	1.27	1.11					
C[C@H]1CNC(=O)c2cnn3ccc(nc23)N[C@H](C)c2cc(F)ccc2O1	1.17 µM (active)	1.48 µM (active)	1.18 µM (active)		inactive		-2.09	-2.06	4.43 µM (active)				1.55 µM (active)
